# Source: PubChem BioAssay
# The source made the active and inactive calls.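 The calls were made as follows, unless noted: active = visual image review flags a hit and inhibition of aggregation exceeds 20%; inconclusive = visual hit but inhibition at or below 20%; inactive = no hit on visual image review.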
# How the values were obtained:
# [1] = inhibitors of TNFa-induced NFkB p65 translocation, primary screen, imaging, HUVEC, MLSMR starter and 10KST1 sets (AID 438;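 active = inhibition above 20% together with a positive visual image hit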;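 also: compound added about 3h40 before a 20 min TNFalpha stimulation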;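 as to inhibition: signal is the nuclear over cytoplasmic p65 intensity ratio per well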); details: HUVEC TNFa-induced p65 nuclear translocation; cell count: measured here: nuclei count (cytotoxicity indicator), at 2.08 µM; inhibition: at 2 µM, stronger effect = higher value, 0% TNFa-plus-vehicle, 100% no-TNFa wells
# [2] = reduction of polyQ htt aggregates in cells – imaging, exon1htt(103Q)mCFP cells, high-content imaging, primary screen (AID 483); details: exon1htt(103Q)mCFP cell line, aggregate imaging, at 2 µM; inhibition of aggregation: stronger effect = higher value; nuclei count: measured here: cell count, toxicity;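 also: compound exposure lasted 3 days before fixation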;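 as to nuclei count: percent of the per-plate median nuclei count of sample wells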
# [3] = endothelial E-selectin expression blockers – imaging, HUVEC, immunofluorescence, MLSMR starter and 10KST1 sets, primary screen (AID 487;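 active = visually confirmed hit in the image check and inhibition above 20%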;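 as to inhibition: signal is fraction of cell area covered by stained E-selectin grains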;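 as to nuclei count: 100% = median nuclei count of all wells on the same plate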); details: HUVEC TNFalpha-induced E-selectin immunofluorescence imaging, at 2 µM; inhibition: stronger effect = higher value; nuclei count: measured here: cell number, toxicity
# [4] = biological target: Voltage-gated potassium channel subunit beta-2 (Rattus norvegicus) (UniProt P62483); test: inhibitors of rat Kvbeta2 reductase activity – biochemical, NADPH fluorescence, primary screen (AID 622;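 active = fluorescence slope higher than the sample average by over 3 SD, cut at about -0.22 in these data, passing the limit was not always enough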;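 also: slope of raw intensity against log time taken from 70 to 1610 s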); details: recombinant KvBeta, 4-cyanobenzaldehyde reduction, at 10 µM, stronger effect = higher value
# [5] = biological target: Voltage-gated potassium channel subunit beta-2 (Rattus norvegicus) (UniProt P62483); test: enhancers of rat Kvbeta2 NADPH turnover – biochemical, NADPH fluorescence, primary screen (AID 623;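 active = NADPH fluorescence slope more negative than the mean of all samples by about 3 SD, 99.7% confidence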;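 also: fluorescence intensity change per second fitted from 20 to 320 s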); details: Recombinant KvBeta, NADPH fluorescence decrease slope, 10 min; at 10 µM; stronger effect = lower value
# [6] = biological target: Alpha-2C adrenergic receptor (Homo sapiens) (UniProt P18825); test: compounds altering alpha2C-coupled GIRK flux – cell-based, HEK293 alpha2C/GIRK1/2, thallium flux, primary screen (AID 624;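 active = fluorescence slope after compound addition differing from the mean of all screened samples at 99.7% confidence, in either direction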;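 also: slope of fluorescence ratio to pre-addition baseline per second over 15 to 24 s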); details: thallium flux BTC fluorescence, at 10 µM, actives lie on both sides
# [7] = blockers of RIG-like receptor reporter activation – cell-based, Sendai virus stimulus, luciferase, 10K MLSCN set, TLR/RLR signaling modifier project, primary screen (AID 602276;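 active = inhibition at or above 50% at 10 µM; inactive = inhibition below 50%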;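 also: firefly luciferase from ISG56 promoter only with Renilla not read in this screen; 0% = Sendai virus plus DMSO and 100% = medium plus DMSO without virus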); details: HEK293 RL24 IRF3 luciferase reporter, at 10 µM, stronger effect = higher value
# [8] = TLR3 IRF3 reporter activation blockers – cell-based, poly I:C stimulus, luciferase, 10K MLSCN set, primary screen (AID 602277;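 active = inhibition of the reporter signal at or above 50%; inactive = inhibition below 50%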); details: HEK293-TLR3 RL24 IRF3 luciferase reporter, at 10 µM, stronger effect = higher value
# Alpha-2C adrenergic receptor (Homo sapiens), sequence (P18825 whole entry, looked up): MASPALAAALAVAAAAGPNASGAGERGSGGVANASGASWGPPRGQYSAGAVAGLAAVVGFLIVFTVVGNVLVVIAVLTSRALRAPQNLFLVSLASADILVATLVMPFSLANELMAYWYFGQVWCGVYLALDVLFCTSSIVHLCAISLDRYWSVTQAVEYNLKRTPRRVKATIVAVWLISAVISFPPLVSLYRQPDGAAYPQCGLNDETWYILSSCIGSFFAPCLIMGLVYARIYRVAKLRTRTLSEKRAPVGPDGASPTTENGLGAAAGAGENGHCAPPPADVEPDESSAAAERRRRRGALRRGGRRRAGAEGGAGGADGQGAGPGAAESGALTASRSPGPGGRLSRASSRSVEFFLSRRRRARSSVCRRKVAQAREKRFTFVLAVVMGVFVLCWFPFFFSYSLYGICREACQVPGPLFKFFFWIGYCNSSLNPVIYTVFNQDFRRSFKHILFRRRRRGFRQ
# Voltage-gated potassium channel subunit beta-2 (Rattus norvegicus), sequence (P62483 whole entry, looked up): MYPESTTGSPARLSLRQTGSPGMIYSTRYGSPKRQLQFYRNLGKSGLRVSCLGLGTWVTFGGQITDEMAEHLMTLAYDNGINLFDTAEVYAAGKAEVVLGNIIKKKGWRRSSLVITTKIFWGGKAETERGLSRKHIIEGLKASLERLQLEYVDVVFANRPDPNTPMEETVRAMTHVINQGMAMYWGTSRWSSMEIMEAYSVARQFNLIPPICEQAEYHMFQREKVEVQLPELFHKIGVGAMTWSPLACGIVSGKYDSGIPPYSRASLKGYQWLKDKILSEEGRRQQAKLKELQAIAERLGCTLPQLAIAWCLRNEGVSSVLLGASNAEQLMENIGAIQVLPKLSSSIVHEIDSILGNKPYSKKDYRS
Structure (SMILES),cell count [1],inhibition [1],inhibition of aggregation [2],nuclei count [2] [%],inhibition [3],nuclei count [3] [%],fluorescence slope [4],NADPH fluorescence slope [5],slope [6],inhibition [7],inhibition [8]
CCCCN(CC)CCNC(=O)c1cc2c(C)nc3ccccc3c2o1,656,0.3% (inactive),-11.7% (inactive),103,-28.4% (inactive),110,-0.544 (inactive),-3.2e-05 (inactive),0.00664 (inactive),5.91% (inactive),47% (inactive)
CCCCn1nc(C(=O)N2CCc3ccccc32)c2ccccc2c1=O,423,-9% (inactive),-20.9% (inactive),112,36.5% (inactive),41.8,-0.473 (inactive),2e-05 (inactive),0.0045 (inactive),-1.51% (inactive),20.2% (inactive)
CCN(c1c(C)n(C)n(-c2ccccc2)c1=O)S(C)(=O)=O,614,11.6% (inactive),3.3% (inactive),104,-98.2% (inactive),145,-0.58 (inactive),-3.6e-05 (inactive),0.00621 (inactive),23.1% (inactive),24.6% (inactive)
CC(C)(C)n1nnnc1CN1CCC(NC(=O)NC2CCCCC2)CC1,345,-18.5% (inactive),10.8% (inactive),93,-45.9% (inactive),115,-0.324 (inactive),9.8e-06 (inactive),0.00372 (inactive),11% (inactive),18.5% (inactive)
Cc1ccc(S(=O)(=O)Cn2nnnc2CN(Cc2ccco2)CC2CCCO2)cc1 (stereo not drawn),380,-1% (inactive),2.3% (inactive),99.8,-58.1% (inactive),69.6,-0.588 (inactive),-4.2e-05 (inactive),0.00299 (inactive),-5.71% (inactive),0.385% (inactive)
CCOc1cccc(-n2nnnc2-c2ccc(OC)cc2)c1,208,1.2% (inactive),-34.6% (inactive),3.6,-13.7% (inactive),112,-0.591 (inactive),-1.5e-05 (inactive),0.00569 (inactive),43% (inactive),61.2% (active)
CCc1nnc(-n2nc(C)cc2-c2ccccc2)n1N,648,-2.4% (inactive),0.6% (inactive),104,-20.7% (inactive),109,-0.551 (inactive),2.6e-05 (inactive),0.00642 (inactive),15.3% (inactive),22.1% (inactive)
CCOC(=O)/C=C1\CC(=O)Nc2nonc2N1,330,-3.4% (inactive),2% (inactive),105,-22.6% (inactive),118,-0.507 (inactive),-6.7e-05 (inactive),0.00414 (inactive),22% (inactive),21.4% (inactive)
CC1CCN(C(=O)CSc2nc3c(cnn3-c3ccccc3)c(=O)[nH]2)CC1,472,2.3% (inactive),-5.6% (inactive),102,14.9% (inactive),79.5,-0.582 (inactive),-2.5e-05 (inactive),0.00596 (inactive),10.9% (inactive),28.1% (inactive)
O=C(NCc1cccs1)C1CC(=O)N(c2ccccc2)C1 (stereo not drawn),345,-0.5% (inactive),11.8% (inactive),98.2,-28.7% (inactive),84,-0.625 (inactive),3.2e-06 (inactive),0.00459 (inactive),2.75% (inactive),4.93% (inactive)
CC1(C)CC(=O)C=C(NC2CCS(=O)(=O)C2)C1 (stereo not drawn),624,11.3% (inactive),5.8% (inactive),59.6,10.6% (inactive),100,-0.561 (inactive),1.2e-05 (inactive),0.00618 (inactive),15.5% (inactive),39.3% (inactive)
CSc1nc2ccccc2c(=O)n1N,618,7.8% (inactive),12.4% (inactive),90.5,28.4% (inactive),84.2,-0.404 (inactive),-1.3e-05 (inactive),0.00832 (inactive),13% (inactive),19% (inactive)
O=C(O)C1CCCCC1C(=O)NCCc1ccccc1 (stereo not drawn),350,4.6% (inactive),14.3% (inactive),99.3,-165% (inactive),103,-0.535 (inactive),-5.8e-05 (inactive),0.00513 (inactive),-15.8% (inactive),-11.5% (inactive)
c1ccc(Cn2ncc3c2ncn2c(-c4ccncc4)nnc32)cc1,430,-10.4% (inactive),-7.2% (inactive),117,-36% (inactive),98.3,-0.517 (inactive),-1.5e-05 (inactive),0.00557 (inactive),-13.1% (inactive),-7.97% (inactive)
O=C(CN1CCC(NC(=O)c2ccc(F)cc2)CC1)NCc1ccccc1F,435,4.6% (inactive),-0.1% (inactive),101,-192% (inactive),110,-0.438 (inactive),-6.6e-06 (inactive),0.00564 (inactive),10.1% (inactive),23.8% (inactive)
Cc1ccc(C)c(N2CCN(S(=O)(=O)c3ccc4c(c3)OCCO4)CC2)c1,521,-2.6% (inactive),-13.4% (inactive),134,-136% (inactive),209,-0.64 (inactive),3.2e-05 (inactive),0.00722 (inactive),10.2% (inactive),16.3% (inactive)
CCOC(=O)c1cc2sc(C)cc2n1CC(=O)NCc1ccc(F)cc1,560,-19.6% (inactive),-31% (inactive),98.7,-35.8% (inactive),124,-0.382 (inactive),-4.5e-05 (inactive),0.00466 (inactive),6.92% (inactive),16.7% (inactive)
COc1ccc(-n2c(Cc3cccn3C)nnc2SCC(=O)Nc2cccc(C)c2C)cc1,816,4.6% (inactive),4.2% (inactive),105,-26.4% (inactive),110,-0.596 (inactive),-4.5e-06 (inactive),0.00595 (inactive),0.797% (inactive),27.3% (inactive)
CCOCCCNC(=O)c1ccc2c(c1)N(Cc1ccccc1)C(=O)CS2=O (stereo not drawn),754,-7.4% (inactive),-19% (inactive),94.2,-20.2% (inactive),125,-0.525 (inactive),-1e-05 (inactive),0.00701 (inactive),-4.11% (inactive),21% (inactive)
CCOC(=O)Cc1cc(=O)n2[nH]c(C)c(-c3ccc(OC)cc3)c2n1,652,-0.3% (inactive),19.2% (inactive),94,0.6% (inactive),102,-0.301 (inactive),1.1e-05 (inactive),0.00404 (inactive),14.2% (inactive),22.5% (inactive)
Cc1cccc(-c2nnc(SCC#N)n2-c2cccc(Cl)c2)c1,651,10.2% (inactive),0.4% (inactive),118,66.1% (inactive),109,-0.441 (inactive),-2.1e-05 (inactive),0.00584 (inactive),10.9% (inactive),21.3% (inactive)
O=C(Nc1cccc(C(F)(F)F)c1)c1ccco1,580,-5.4% (inactive),4.3% (inactive),113,-33.8% (inactive),99.3,-0.617 (inactive),-5.6e-05 (inactive),0.00406 (inactive),-7.21% (inactive),-42.6% (inactive)
CCCCSc1nc2c(cnn2-c2ccc(F)cc2)c(=O)[nH]1,619,-10.7% (inactive),13.9% (inactive),81.3,-19.6% (inactive),122,-0.458 (inactive),-3.7e-05 (inactive),0.00558 (inactive),4.85% (inactive),12.8% (inactive)
CC(C)Cc1nc2oc3c(N4CCN(CCO)CC4)ncnc3c2c2c1CCCC2,450,-11.5% (inactive),-9.1% (inactive),99.9,6.5% (inactive),119,-0.475 (inactive),4e-05 (inactive),0.00359 (inactive),-8.86% (inactive),31.2% (inactive)
CC(C)(C)C(=O)/C=C(\N)c1ccccn1,404,-5% (inactive),15.3% (inactive),89.1,-33.9% (inactive),108,-0.466 (inactive),-5.5e-05 (inactive),0.00639 (inactive),-0.411% (inactive),2.89% (inactive)
c1ccc(Cn2nnc3c(N4CCCCCC4)ncnc32)cc1,525,-4.2% (inactive),35.8% (inactive),76.5,-63.4% (inactive),95.6,-0.55 (inactive),-2.5e-05 (inactive),0.0062 (inactive),-20.2% (inactive),-76.6% (inactive)
CCOC(=O)c1cccc(NC(=O)CS(=O)(=O)Cc2nc(-c3cccc(OC)c3)oc2C)c1,572,-40.8% (inactive),-19.3% (inactive),106,-15.4% (inactive),102,-0.524 (inactive),-3.5e-05 (inactive),0.00568 (inactive),-5.01% (inactive),12.4% (inactive)
Cc1cc(C)nc(/N=C2\NC(=O)CC(C(=O)O)N2c2ccc(Cl)cc2)n1 (stereo not drawn),639,-9.7% (inactive),0.5% (inactive),101,-44.1% (inactive),107,-0.552 (inactive),-2.8e-05 (inactive),0.00735 (inactive),11.6% (inactive),34.3% (inactive)
